The text below walks through data of PubChem BioAssay (EPA / NIEHS).

The source made the active and inactive calls. Rule for the calls: active = hit-call score of the fitted dose curve at least 0.9, where 1 is the maximum; inactive = score below 0.9.

Read-out in the test: Monocyte Chemoattractant Protein-1 (MCP1), CCL2 (gene 6347)
In words: BSK_LPS_MCP1: BioMAP Diversity Plus: LPS Assay for Monocyte Chemoattractant Protein-1 (MCP1) Biomarker Activity (AID 2283081).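 For AC50: co-culture stimulated with LPS.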 The note with it: primary human HUVEC with PBMC; actives raise or lower the signal. The method, then: BSK_LPS is a cell-based, multiplexed-readout assay that uses umbilical vein endothelium and peripheral blood mononuclear cells, a human vascular primary cell co-culture, with measurements taken at 24 hours after chemical dosing in a 96-well plate.BSK_LPS_MCP1 is an assay component measured in the BSK_LPS assay. It measures MCP-1 antibody related to regulation of gene expression using ELISA technology.Data from the assay component BSK_LPS_MCP1 was analyzed into 1 assay endpoint. This assay endpoint, BSK_LPS_MCP1, was analyzed with bidirectional fitting relative to DMSO as the negative control and baseline of activity. Using a type of binding reporter, gain or loss-of-signal activity can be used to understand changes in the signaling as they relate to the gene CCL2. Furthermore, this assay endpoint can be referred to as a primary readout, because this assay has produced multiple assay endpoints where this one serves a signaling function. To generalize the intended target to other relatable targets, this assay endpoint is annotated to the cytokine intended target family, where the subfamily is chemotactic factor.
The levels of cell surface (or secreted, indicated by the prefix "s") biomarker endpoints were measured by ELISA. Overt cytotoxicity to cells in confluent adherent cultures (all systems other than the BT system) was assessed by measuring total protein levels using sulforhodamine B (SRB) staining in parallel cultures at the time of biomarker measurements, indicated as SRB endpoints. For proliferation assays for adherent cell types, individual cell types are cultured at sub-confluence and relative cell numbers quantified by SRB staining at time points optimized for each system (48 h: 3C and CASM3C systems; 72 h: BT and HDF3CGF systems; 96 h: SAg system). SRB was performed by staining cells with 0.1% SRB after fixation with 10% TCA and reading wells at 560 nm.Viability and proliferation of PBMC (T cells) was quantified by Alamar Blue reduction for the SAg and BT systems. For PBMC viability (referred to as PBMC Cytotoxicity within the assay endpoint names), cells were plated (75,000/well in a 96-well plate) and then chemical samples added for 1 h before addition of activators, SEB and TSST-1 (20 ng/mL final concentration each). Cells were incubated for 90 h. Then, Alamar Blue (20 uL/well) (Invitrogen, Cat DAL1100) was added for 6 h, and the plates were read with a fluorescence microplate reader at 546/580 nm (excitation/emission). For PBMC proliferation, cells were plated and activated as above but incubated for only 16 h prior to addition of Alamar Blue. Plates were read after 6 h.
In the case of `CCCCCCCCCCC`, the result was inactive.

Regarding `CCCCCCCCCCO`, the outcome was inactive.

For `CC=Cc1ccc(O)c(OC)c1`, the result was inactive.

Turning to `CC1(C)CC(N=C=O)CC(C)(CN=C=O)C1` (stereo not given), the outcome was inactive.

Regarding `Cc1cccc(Nc2cc(Cl)nc(SCC(=O)O)n2)c1C`, the outcome was inactive.

For `CCCCc1ccc2c(n1)[C@@H](c1ccc(OC)cc1C[C@H](C)C(=O)O)[C@H](C(=O)O)[C@H]2c1ccc2c(c1)OCO2`, the result was inactive.

Consider `CCCCCCCCCCCCCO`, for which the result was inactive.

Consider `CC(=O)Oc1ccccc1C(=O)O`, for which the result was inactive.

For the compound `Cc1oc(-c2ccccc2)nc1CCOc1cccc2c1ccn2CCC(=O)O`, the outcome was inactive.

Broadly, the AC50 is the concentration at which the activity in the assay is half-maximal. Consider `CNCc1cc(F)ccc1Oc1ccc(Cl)c(Cl)c1`, for which the concentration at half-maximal activity (AC50) was 26.2 µM (active).

As for `CCOc1ccc2c(c1)C(C)=CC(C)(C)N2`, the result was inactive.

With `CCCCCC(=O)O`, the result was inactive.

Take `CC(=O)OCCOCCOCCOC(C)=O`: the outcome was inactive.

`OC[C@@H](O)[C@@H](O)[C@H](O)[C@H](O)CO`: the outcome was inactive.

As to `COCCOCCOC`, the outcome was inactive.

As for `Cc1cc(NC(=O)C(=O)O)cc(C)c1Oc1ccc(O)c2c1CCC2`, the result was inactive.

For the compound `Oc1ccc2c(c1)OC[C@@H](N1CCC(O)(c3ccc(F)cc3)CC1)[C@H]2O`, the result was inactive.

Turning to `CCCCCCCC=O`, the result was inactive.

Take `CN[C@H]1CC[C@@H](c2ccc(Cl)c(Cl)c2)c2ccc(S(N)(=O)=O)cc21`: the AC50 is 18.7 µM (active).

Consider `Cc1ccc(C(C)C)c(O)c1`, for which the outcome was inactive.

For `O=[N+]([O-])C(CO)(CO)CO`, the result was inactive.

For the compound `CCCCOC(=O)CCCCCCCCC(=O)OCCCC`, the result was inactive.

For `NS(=O)(=O)c1cc2c(cc1Cl)NCNS2(=O)=O`, the result was inactive.

With `O=C(O)CCCCC(=O)O`, the outcome was inactive.

As for `COC(=O)c1ccc(O)cc1`, the outcome was inactive.

As for `CCOC(=O)CCC(=O)OCC`, the outcome was inactive.

Consider `COc1cc(C=O)ccc1O`, for which the result was inactive.

In the case of `CNC(=O)[C@H]1O[C@@H](n2cnc3c(NCc4cc(Cl)ccc4OCc4cc(C)no4)ncnc32)[C@H](O)[C@@H]1N`, the outcome was inactive.

For `O=C(O)Cc1ccccc1Nc1c(Cl)cccc1Cl`, the outcome was inactive.

`CCCCC(CC)COC(=O)CC(C(=O)OCC(CC)CCCC)S(=O)(=O)O` (stereo not given): the AC50 is 30.9 µM (active).

On to `CCCCCCCCCCCC(=O)OC`, for which the outcome was inactive.

Turning to `C[Si]1(C)O[Si](C)(C)O[Si](C)(C)O[Si](C)(C)O1`, the result was inactive.

`Cc1ccc(N(C)C)cc1`: the outcome was inactive.

Turning to `CCc1c(C(=O)NN2CCCCC2)nn(-c2ccc(Cl)cc2Cl)c1-c1ccc(Br)cc1`, the AC50 is 8.8 µM (active).

Consider `CC(=O)OC/C=C(\C)CCC=C(C)C`, for which the outcome was inactive.

With `CN1CCCC1=O`, the outcome was inactive.

Turning to `COc1ccc(C)cc1N`, the outcome was inactive.

For `CCCCCCOCCO`, the result was inactive.

For the compound `Cc1nc(-c2ccc3c(c2)CCN(CCC2CCC(NC(=O)/C=C/c4ccc(F)cc4)CC2)CC3)no1` (stereo not given), the outcome was inactive.

On to `Cc1ccc(C)c(C)c1`, for which the result was inactive.
